ROCK2 blocker: blocks human Rho kinase 2 activity | purified ROCK2, Kinase-Glo ATP depletion luminescence | 60,000 tested, 0.35% active | inhibition, % at 6 µM | O75116 | AID 604;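 active means inhibition above the screen-wide mean inhibition plus 3 SD, cut at about 18% in these data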;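 further: plate controls were DMSO wells for no effect and Y-27632 control wells after no-enzyme background subtraction for full effect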
PKA kinase inh: PKA (human) kinase inhibition. PKA Kemptide phosphorylation, Kinase-Glo ATP luminescence. AID 524. P17612. 65,000 tested, 0.1% active. inhibition, % at 6 µM;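 active means inhibition above the screen-wide mean inhibition plus 3 SD, cut at about 21% in these data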
hDAT+cocaine: modulates human dopamine transporter uptake under cocaine; LLC-PK1 hDAT cells, [14C]-dopamine uptake with cocaine IC80; actives deviate in either direction; B-score at 10 µM; 110,000 tested, 1.3% active;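 active means Z score or B-score, a plate-position-corrected score, falls beyond the plate's 99.7% confidence bounds, in either direction; inactive means both scores lie inside the 99.7% bounds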;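 further: scored against the spread of the other compound wells on the same plate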
Target sequence (Q01959 whole entry, looked up): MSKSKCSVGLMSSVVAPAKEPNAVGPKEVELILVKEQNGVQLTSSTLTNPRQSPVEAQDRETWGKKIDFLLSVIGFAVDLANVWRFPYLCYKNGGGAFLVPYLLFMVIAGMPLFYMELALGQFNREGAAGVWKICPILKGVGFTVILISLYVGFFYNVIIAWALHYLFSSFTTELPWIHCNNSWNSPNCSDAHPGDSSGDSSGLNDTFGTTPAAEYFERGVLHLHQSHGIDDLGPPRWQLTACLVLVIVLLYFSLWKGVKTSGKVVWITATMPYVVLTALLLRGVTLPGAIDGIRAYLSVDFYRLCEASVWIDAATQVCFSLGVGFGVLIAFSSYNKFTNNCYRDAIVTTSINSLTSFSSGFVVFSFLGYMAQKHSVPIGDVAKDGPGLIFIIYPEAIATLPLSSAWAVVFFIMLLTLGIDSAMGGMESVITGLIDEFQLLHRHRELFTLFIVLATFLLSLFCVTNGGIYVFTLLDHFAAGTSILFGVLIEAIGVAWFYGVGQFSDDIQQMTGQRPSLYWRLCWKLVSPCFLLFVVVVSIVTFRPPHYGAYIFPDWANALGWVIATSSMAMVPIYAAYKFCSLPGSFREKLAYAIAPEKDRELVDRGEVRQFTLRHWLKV
D1 mod: D1 dopamine receptor (human) allosteric modulation. HEK293 D1, CRE-luciferase, dopamine EC30 potentiation; actives deviate in either direction. B-score at 10 µM. 58,000 tested, 5.9% active;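 active means luminescence count or its row- and column-corrected plate score outside the 99.7% band of the plate's sample wells, on either side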
JNK3 inh: inhibitors of human JNK3 kinase | inhibition, % at 8 µM | P53779 | 60,000 tested, 0.61% active | purified JNK3 kinase activity, HTS; in the data active means inhibition above about 17%;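 further: 0% = DMSO and 100% = reference inhibitor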
Active calls of the source: *; nt = no result shown. Only a selection was taken, and hits are over-represented in it overall.

SMILES | ROCK2 blocker | PKA kinase inh | hDAT+cocaine | D1 mod | JNK3 inh
CCCCn1c2nc3ccccc3nc2c2c(=O)n(CC(C)C)cnc21 | 5.8 | 3.5 | nt | nt | -3.2
CCOC(=O)C1=C(C)OC(N)=C(C#N)C1C1CCCCC1 (configuration not stated) | 4.9 | 5.8 | -0.371 | -0.369 | 6.6
Cc1ccc(C)n1-c1sc2c(c1C#N)CCCC2 | nt | nt | 1.51 | nt | nt
Cn1c(=O)c2c(nc(CN3CCN(C(=O)c4ccco4)CC3)n2CCCc2ccccc2)n(C)c1=O | -4.3 | 1.8 | nt | -0.152 | -2.2
COc1cccc(N2C(=O)C(CC(=O)Nc3ccccc3)N(C3CCCCC3)C2=O)c1 (configuration not stated) | nt | 6.7 | 0.524 | -7.45* | nt
C=CCC(C#Cc1ccc(C)cc1)N(CC)CC (configuration not stated) | nt | nt | -0.145 | nt | nt
O=C(CSCCO)Nc1ccc(C2CCCCC2)cc1 | 6.9 | 12.6 | 3.07* | -1.32 | -0.5
COc1ccc(-c2nnc(SCC(=O)/C(C#N)=C(\C)N)o2)cc1 | -9.9 | 0.9 | -0.472 | -3.21* | 0.0
CCOC(=O)C1=C(C)OC(N)=C(C#N)C1c1cc2ccccc2nc1N1CCCCC1 (configuration not stated) | -2.2 | 3.9 | 0.505 | nt | 22.5*
O=C(NCCO)C(c1ccccc1)c1ccccc1 | 2.2 | 6.6 | 0.613 | 0.904 | 8.2
CCOC(=O)CSc1nc2ccccc2c(=O)n1CCCCCC(=O)NCc1ccco1 | -1.9 | 8.4 | 0.0608 | -0.53 | 23.1*
O=C(NCc1cccc(Br)c1)C1CC(c2ccccc2[N+](=O)[O-])=NO1 (configuration not stated) | nt | nt | 1.73 | nt | nt
c1ccc2nc(-c3nc4ccccc4[nH]3)ccc2c1 | -25.3 | -24.4 | -0.374 | -4.78* | 4.2
CN1CCN(C(=O)c2cc3nc(-c4ccc(Cl)cc4)cc(C(F)(F)F)n3n2)CC1 | -1.4 | 1.1 | 0.478 | -3.7* | -9.9
CS(=O)(=O)N1CCN(C(=O)c2cc(-c3cccs3)nc3ccccc23)CC1 | 7.6 | 3.3 | -3.02* | -0.00689 | -4.2
O=C(COc1cccc2ccccc12)NNC(=O)C1CCCO1 (configuration not stated) | nt | nt | -0.052 | nt | nt
CCCc1nc(SCC(=O)N2CCC(Cc3ccccc3)CC2)c2c(=O)n(C)c(=O)n(C)c2n1 | -1.0 | -3.5 | 2.2 | -0.5 | -2.9
O=C(Nc1cccc(NC(=O)c2ccc(-c3ccc(Br)cc3)o2)c1)c1ccco1 | nt | nt | 0.00448 | nt | nt
Cc1cccc(NC(=O)CSc2n[nH]c(-c3ccncc3)n2)c1 | 17.3 | 21.2* | 0.0618 | -0.0639 | 1.2
Cc1ccc(SCc2nc(-c3ccccc3)no2)cc1 | -3.9 | -6.3 | -0.487 | -0.0272 | 2.9
CCCn1c(-c2cccs2)nc2nc3ccccc3nc21 | nt | nt | 0.59 | nt | nt
Cn1cccc1Cc1nnc(SCC(=O)Nc2cccc(F)c2)n1CCc1ccccc1 | 0.3 | 5.7 | 2.07* | -0.162 | -2.5
COc1cccc(N2CC(C(=O)Nc3ccc(C(=O)OC(C)C)cc3)CC2=O)c1 (configuration not stated) | 0.3 | -2.0 | 3.21* | 0.567 | -4.7
COc1ccc(C(=O)Nn2c(SCC(=O)NCc3ccccc3)nc3ccccc3c2=O)cc1 | nt | nt | -0.228 | nt | nt
CC1(C)CC[C@]2(C(=O)O)CC[C@]3(C)C(=CC[C@@H]4[C@@]5(C)CC[C@H](O)C(C)(C)[C@@H]5CC[C@]43C)[C@@H]2C1 | nt | nt | -0.0313 | nt | nt
SMILES | ROCK2 blocker | PKA kinase inh | hDAT+cocaine | D1 mod | JNK3 inh
COc1ccc(NC(=O)c2ccc3snnc3c2)cc1 | nt | nt | -2.91* | nt | nt
CCOc1cc2[nH]c(=S)n(CCCCC(=O)NCc3ccco3)c(=O)c2cc1OCC | nt | 7.2 | 0.122 | 0.148 | nt
CCn1c(SCC(=O)Nc2ccc3c(c2)c2ccccc2n3CC)nnc1-c1cnccn1 | 4.8 | 8.4 | 2.53* | nt | -6.0
Cc1cccc(NC(=O)CN(C)S(=O)(=O)c2cccc3nsnc23)c1C | -3.5 | -2.9 | 0.00388 | 1.13 | -8.0
CC(=O)c1c(C(C)=O)c(C)n(-c2ccc(C)c(NC(=O)c3ccccc3Cl)c2)c1C | nt | nt | 1.14 | nt | nt
CCOc1ccc2nc(SCC(=O)N3CCN(C(=O)c4ccco4)CC3)sc2c1 | nt | nt | -1.73* | nt | nt
CCN(CC)S(=O)(=O)c1ccc(NC(=O)C(C)N(c2ccccc2)S(C)(=O)=O)cc1 (configuration not stated) | nt | nt | 2.53* | nt | nt
COc1ccccc1OCC(=O)Nc1ccc(S(=O)(=O)Nc2nc(C)cc(C)n2)cc1 | 6.5 | 10.7 | 3.53* | 0.114 | 2.7
COc1ccc(C(=O)Nn2c(SCC(=O)NCC3CCCO3)nc3ccccc3c2=O)cc1 (configuration not stated) | -13.6 | 2.8 | -8.45* | -5.42* | 1.5
CC(=O)N1CCc2cc(S(=O)(=O)NCCN3CCC(C)CC3)ccc21 | nt | 2.2 | -0.542 | nt | nt
C/C(N)=C(/C#N)C(=O)CSc1nnc(-c2ccccc2Br)o1 | nt | nt | -0.0134 | nt | nt
CCOC(=O)CCCNC(=O)COC(=O)c1ccc(O)cc1 | nt | nt | 2.48* | nt | nt
COc1ccc(N2CCN(C(=O)NC34CC5CC(CC(C5)C3)C4)CC2)cc1 | nt | nt | -7.62* | nt | nt
O=C(NCc1ccccc1)c1cnc2n(c1=O)CCS2 | -0.7 | -3.2 | -0.432 | -3.47* | -4.4
CCOC(=O)N1CCC(NC(=O)CSCc2nc(-c3sccc3C)oc2C)CC1 | -2.7 | 9.0 | 2.77* | 1.78 | -2.6
Cc1cc(C(=O)Nc2nc3c(s2)CCCC3)no1 | 3.4 | 7.5 | 0.247 | -3.78* | 3.4
O=C(NCCN1CCOCC1)C(=O)NCC1OCCN1C(=O)c1ccc(Cl)cc1 (configuration not stated) | nt | nt | -0.00388 | nt | nt
CCN(CC)S(=O)(=O)c1cc(-c2nn(C)c(=O)c3ccccc23)ccc1C | nt | nt | 0.0263 | nt | nt
O=c1oc2ccccc2n1CCn1c2ccccc2c2nc3ccccc3nc21 | 5.8 | 5.7 | -0.00251 | -0.356 | -2.6
Clc1ccc(-c2n[nH]c3c2CCC3)c(Cl)c1 | nt | nt | 0.291 | nt | nt
O=C(NC(NC(=S)Nc1ccccc1C(=O)O)C(Cl)(Cl)Cl)c1cccc([N+](=O)[O-])c1 (configuration not stated) | nt | nt | -7.35* | nt | nt
CCOc1ccc(NC(=O)c2ccccc2CO)cc1 | 1.0 | 3.0 | 1.11 | -0.511 | -5.5
c1ccc(-c2n[nH]c3c2CCC3)cc1 | 3.7 | 6.8 | -0.728 | 0.419 | 18.0*
COc1ccc(-n2c(=O)c3c4c(sc3n3c(C)nnc23)CCCC4)cc1 | 3.1 | 4.7 | nt | -0.723 | -7.2
Cc1ccc(NC(=O)CSc2nc3nc(C)cc(C)c3c(=O)[nH]2)cc1 | nt | 9.4 | 0.229 | 3.89* | nt
COC(=O)c1ccc(NC(=O)CSc2n[nH]c(-c3ccncc3)n2)cc1 | 14.4 | 11.5 | 0.51 | nt | 12.1
O=C(c1cc(-c2ccccc2)nc2ccccc12)N1N=C(C(F)F)CC1(O)C(F)F (configuration not stated) | nt | nt | 2.87* | nt | nt
CSc1ccc2[nH]c(=O)cc(C)c2c1 | 7.7 | 7.8 | -0.225 | -0.0543 | 4.5
CCOc1ccc(N2CC(=O)N/C2=N\c2nc(C)cc(C)n2)cc1 | 0.5 | 4.6 | -0.151 | -0.439 | 3.4
COCCN1C(=O)N[C@@H](c2ccc(Br)cc2)C(C(C)=O)=C1C | nt | nt | -0.315 | nt | nt

Screening data from PubChem BioAssay.
